# Measured values from the supplement of paper PMC7156485.
# Values without a mark were called inactive.
# Tested on: TDF
# Assay: H1.0 immunofluorescence intensity relative to DMSO (% of DMSO); higher = stronger H1.0 induction, active = 120 or more
# Settings: concentration: 10 µM; 24 h
# How it was run: (§1)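 After 24 h at 37 °C with compounds at 10 µM, in triplicate, HCC1569 and TDF cells were fixed with 3.7% formaldehyde. Immunostaining used a rabbit anti-H1.0 antibody and an AlexaFluor 647 secondary, with DAPI, and six fields per well were imaged at ×10. H1.0 nuclear intensity or cell number is presented as percent of the plate control, from the median of replicates, with HCC1569 values smoothed for positional effects.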
# 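Also: TDF is a line of transformed human dermal fibroblasts of mesenchymal origin.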
row,Structure (SMILES),H1.0 immunofluorescence intensity
1,Nc1nc(N)c2nc(CNc3ccc(C(=O)NC(CCC(=O)O)C(=O)O)cc3)cnc2n1 (configuration not stated) [Aminopterin],87.8
2,CCOC([O-])=Nc1c[n+](N2CCOCC2)no1 [Molsidomine],101
3,"CCCCCC#CCC#CCC#CCC#CCCCC(=O)O [5,8,11,14-Eicosatetraynoic acid]",93.3
4,CCCCCCCCCC(=O)O [Decanoic acid],100
5,CS(=O)(=O)O.CSc1ccc2c(c1)C(N1CCN(C)CC1)Cc1ccccc1S2 (configuration not stated) [Methiothepin mesylate],111
6,COc1c(N2CC3CCCNC3C2)c(F)cc2c(=O)c(C(=O)O)cn(C3CC3)c12.Cl (configuration not stated) [Moxifloxacin.HCl],96.7
7,O=C1c2ccccc2-c2n[nH]c3cccc1c23 [JNK Inhibitor II],90.5

# Tested on: HCC1569
# Assay: H1.0 immunofluorescence intensity relative to DMSO (% of DMSO); higher = stronger H1.0 induction, active = 140 or more
# Settings: concentration: 10 µM; 24 h
# How it was run: as §1
row,Structure (SMILES),H1.0 immunofluorescence intensity
1,N#CC(=C1Nc2ccccc2S1)c1ccnc(NCCc2cccnc2)n1 [JNK Inhibitor V],123
2,Cc1ccccc1C(C(=O)NC1CCCCC1)N(C(=O)Cn1ccnc1C)c1cccc(F)c1 (configuration not stated),105
3,Cc1ccccc1N1C(=O)c2cc(S(N)(=O)=O)c(Cl)cc2NC1C (configuration not stated) [Metolazone],91.1
4,CCOC(=O)[C@H](CCc1ccccc1)N[C@@H](C)C(=O)N1C(=O)N(C)C[C@H]1C(=O)O.Cl,92.3
5,CC(C)=CCCC(C)=CCCC(C)=CCCC(C)=CCCC(C)=CCCC(C)=CCCC(C)=CCCC(C)=CCCC(C)=CCO [Solanesol],93.9
6,CNCCCC1c2ccccc2C=Cc2ccccc21.Cl [Protriptyline hydrochloride],117
7,CCN(CC)CC(=O)Nc1c(C)cccc1C.Cl [Lidocaine hydrochloride],94.4
8,Cc1ccc(NC2=CC(=O)c3sc(C)nc3C2=O)cc1,104
9,O=C(Nc1cccc2c(=O)cc(-c3nn[nH]n3)oc12)c1ccc(OCCCCc2ccccc2)cc1 [Pranlukast],109
10,"O=c1sn(-c2cccc3ccccc23)c(=O)n1Cc1ccccc1 [4-benzyl-2-(1-naphthyl)-1,2,4-thiadiazolidine-3,5-dione]",98.8
11,NC1CONC1=O [L-Cycloserine],84.8
12,"CCCCCC(O)C=CC=CC=CC(O)CC=CCCCC(=O)O [8(S),15(S)-DIHETE all trans]",101
13,CC(C)C(CO)Nc1nc(Nc2cc(N)cc(Cl)c2)c2ncn(C(C)C)c2n1 (configuration not stated),177 (active)
14,CC(N)(Cc1ccc(O)cc1)C(=O)O (racemic) [DL-alpha-Methyl-p-tyrosine],106
15,COc1cc(C(O)C(=O)O)ccc1O (racemic),91.2
16,COc1ccc(/C=C2\COc3ccc(C)cc3C2=O)cc1O,134
17,O=C(C=CC=Cc1ccc2c(c1)OCO2)N1CCCCC1 [Piperine],104
18,CC1OC(OC2C(Oc3cc(O)c4c(=O)cc(-c5ccc(O)cc5)oc4c3)OC(CO)C(O)C2O)C(O)C(O)C1O (configuration not stated) [Rhoifolin],89.9
19,COc1cc2c[n+](C)c3c4cc5c(cc4ccc3c2cc1OC)OCO5.[Cl-],106
20,CC1COc2c(N3CCN(C)CC3)c(F)cc3c(=O)c(C(=O)O)cn1c23 (configuration not stated) [Levofloxacin],101
21,O=C(Nc1cccc(Nc2nccc(Nc3cccc(C(F)(F)F)c3)n2)c1)C1CC1 [Aurora Kinase Inhibitor III],247 (active)
22,Nc1nc(Nc2ccc(S(N)(=O)=O)cc2)nn1C(=S)Nc1c(F)cccc1F [Cdk1/2 Inhibitor III],128
23,Cc1ccc(C(=O)c2cc(O)c(O)c([N+](=O)[O-])c2)cc1 [Tolcapone],112
24,"CCCCCC=CCC=CCC=CCC1OC1CCCC(=O)O (configuration not stated) [5,6-Epoxyeicosatrienoic acid]",103
25,CN(C)CCOC(C)(c1ccccc1)c1ccccn1.O=C(O)CCC(=O)O (configuration not stated) [Doxylamine succinate],87.7
